The text below walks through data of PubChem BioAssay (NCI).

Among the test systems are NCI-H23 lung; NCI-H226 lung; NCI-H322M lung; HOP-62 NSCLC; NCI-H460 lung; NCI-H522 lung; A549/ATCC NSCLC; 786-0 renal; COLO 205 colon; DU-145 prostate; K-562 leukemia; MALME-3M melanoma; MDA-MB-231 breast; RXF 393 renal; SF-268 CNS; SF-295 CNS; SF-539 CNS; UACC-257 melanoma; M14 melanoma; HCT-15 colon.
Assay in all cases: NCI-60 one-dose screen, 48 h (100 = growth as untreated, 0 = no growth, -100 = all killed)
Details in all cases: 10 µM

Structures are written as SMILES. The panel holds about 83,000 compounds, 20% with a hit somewhere; the sample as a whole holds those more often.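 Note: values are percent growth. 100 is the growth of untreated cells, values between 100 and 0 indicate rising inhibition; between -100 and 0 indicates cell death.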 A number with no mark means an inactive call. The source made the active and inactive calls. Rule for the calls: active = growth percent below 10; inactive = the rest.

Turning to `C#Cc1ccc(-n2c(/C=C/c3ccc4ccccc4n3)nc3ncccc3c2=O)cc1`, the growth in the test on NCI-H23 lung is -44.9% (active); with NCI-H226 lung, -81.9% (active); in the test with NCI-H322M lung, -45.1% (active); in the test with HOP-62 NSCLC it was -34% (active); in the test with NCI-H460 lung, -46.3% (active); in the test on NCI-H522 lung, -73.9% (active). The growth with A549/ATCC NSCLC was -25.8% (active); with 786-0 renal, 0.1% (active); in the test with COLO 205 colon, -94.9% (active); in the test on DU-145 prostate, -37.6% (active); in the test on K-562 leukemia, 3.17% (active); with MALME-3M melanoma, -62.9% (active). For the same compound, the growth with MDA-MB-231 breast was -41.2% (active); in the test on RXF 393 renal, -82.5% (active); in the test with SF-268 CNS, -49.5% (active); in the test on SF-295 CNS, -58.3% (active); in the test with SF-539 CNS, -17.6% (active); in the test on UACC-257 melanoma, -72.9% (active). In addition, the values for the growth in the test with M14 melanoma and with HCT-15 colon were -19% (active) and -18.8% (active), respectively.

`COc1cc(-c2cc(/C=C/C(=O)c3ccc4c(c3)OCO4)[nH]n2)cc(OC)c1OC`: the growth is 102% in the test on NCI-H23 lung; 84.6% in the test on NCI-H226 lung; 54.2% in the test on NCI-H322M lung; 48.7% in the test on HOP-62 NSCLC; 68.6% with NCI-H460 lung; 57.4% with NCI-H522 lung. Also, the growth in the test on A549/ATCC NSCLC is 87.2%; with 786-0 renal it was 40.6%; in the test with COLO 205 colon, 100%; with DU-145 prostate it was 48%; in the test on K-562 leukemia it was 22.3%; with MALME-3M melanoma it was 95.7%. Besides, the growth in the test on MDA-MB-231 breast was 64.5%; in the test on RXF 393 renal, 75.4%; in the test with SF-268 CNS, 85.3%; with SF-295 CNS, 19.5%; in the test with SF-539 CNS it was 3.66% (active); in the test with UACC-257 melanoma it was 107%. The growth in the test with M14 melanoma was 101%; in the test with HCT-15 colon, 63.9%.

Consider `COc1ccc(OC)c(/C=C/c2nnc(Nc3ccc(Cl)cc3)o2)c1`, for which the growth with NCI-H23 lung is 87.8%; in the test with NCI-H226 lung it was 56.1%; in the test with NCI-H322M lung, 58.6%; in the test with HOP-62 NSCLC, 35.3%; in the test on NCI-H460 lung it was 15.5%; in the test with NCI-H522 lung, 92.9%. Moreover, the growth in the test on A549/ATCC NSCLC is 40.2%; in the test with 786-0 renal, 27.9%; in the test on COLO 205 colon, 74.2%; with DU-145 prostate it was 78.9%; in the test with K-562 leukemia, 80.6%; in the test on MALME-3M melanoma it was 41.5%. In addition, the growth in the test with MDA-MB-231 breast was 70.9%; with RXF 393 renal, 56.3%; with SF-268 CNS, 76.5%; in the test with SF-295 CNS, 46.9%; in the test with SF-539 CNS it was 90%; in the test with UACC-257 melanoma, 100%. Further, the figures for the growth with M14 melanoma and with HCT-15 colon were 77.9% and 98.3%, respectively.

On to `O=S(=O)(Nc1ccccn1)c1ccc(N=Nc2ccc(O)c3ncccc23)cc1`, for which the growth in the test on NCI-H23 lung was 14.5%; in the test with NCI-H226 lung it was 21.3%; in the test on NCI-H322M lung, -11.8% (active); in the test with HOP-62 NSCLC it was 7.27% (active); in the test on NCI-H460 lung, 5.48% (active); with NCI-H522 lung it was -21.6% (active). The growth in the test on A549/ATCC NSCLC was -6.8% (active); in the test with 786-0 renal it was 21.4%; with COLO 205 colon it was 108%; with DU-145 prostate it was 27.6%; in the test with K-562 leukemia it was 6.51% (active); in the test on MALME-3M melanoma, -19.8% (active). Besides, the growth in the test on MDA-MB-231 breast was -2.1% (active); in the test with RXF 393 renal, 27.1%; with SF-268 CNS, 25%; in the test with SF-295 CNS, 6.2% (active); with SF-539 CNS, 10.8%; in the test with UACC-257 melanoma, -23.5% (active). For the same compound, the growth with M14 melanoma was 11.8%; in the test on HCT-15 colon it was 14.5%.

Consider `COc1cc(C(=O)/C=C/c2cc(-c3cc(OC)c(OC)c(OC)c3)n[nH]2)cc(OC)c1OC`, for which the growth with NCI-H23 lung was 68.4%; in the test on NCI-H226 lung, 36.8%; in the test with NCI-H322M lung, -8.96% (active); in the test with HOP-62 NSCLC, -30.1% (active); with NCI-H460 lung, 29.7%; in the test with NCI-H522 lung it was -75.5% (active). Moreover, the growth in the test on A549/ATCC NSCLC is 53.6%; in the test on 786-0 renal, -71.7% (active); in the test on COLO 205 colon it was -88.3% (active); in the test with DU-145 prostate it was 4.4% (active); in the test on K-562 leukemia it was 4.46% (active); with MALME-3M melanoma, -56% (active). Moreover, the growth with MDA-MB-231 breast is 3.71% (active); in the test on RXF 393 renal, -84.3% (active); in the test on SF-268 CNS, 4.97% (active); in the test on SF-295 CNS, 135%; in the test with SF-539 CNS, -56.2% (active); with UACC-257 melanoma, -1.5% (active). The growth in the test with M14 melanoma was 6.7% (active); in the test on HCT-15 colon, 3.63% (active).

With `O=C1N=NC2=C1c1c3ccccc3c(O)n1CC2`, the growth in the test with NCI-H23 lung was 96.7%; in the test on NCI-H226 lung, 105%; in the test with NCI-H322M lung it was 98.9%; with HOP-62 NSCLC it was 91.6%; in the test with NCI-H460 lung it was 110%; in the test with NCI-H522 lung, -36.3% (active). In addition, the growth in the test with A549/ATCC NSCLC is 45.1%; in the test with 786-0 renal, 101%; in the test on COLO 205 colon, 129%; in the test with DU-145 prostate it was 121%; in the test on K-562 leukemia it was 93%; with MALME-3M melanoma it was 109%. Also, the growth with MDA-MB-231 breast is 107%; in the test with RXF 393 renal it was 106%; in the test with SF-268 CNS, 108%; in the test with SF-295 CNS, 99.4%; with SF-539 CNS it was 94.9%; in the test with UACC-257 melanoma, 8.27% (active). For the same compound, the growth in the test with M14 melanoma was 93.2%; in the test on HCT-15 colon, 113%.

In the case of `CS(=O)(=O)Nc1cccc(-c2cc(-c3ccccc3Cl)c(C#N)c(N)n2)c1`, the growth in the test on NCI-H23 lung was 38.7%; in the test with NCI-H226 lung, 53.4%; in the test with NCI-H322M lung, 51.8%; in the test with HOP-62 NSCLC it was 45.8%; in the test on NCI-H460 lung it was 5.56% (active); in the test on NCI-H522 lung, -7.33% (active). The growth in the test on A549/ATCC NSCLC was 29.4%; in the test with 786-0 renal, 46.7%; in the test on COLO 205 colon, -0.179% (active); in the test with DU-145 prostate it was 8.95% (active); in the test with K-562 leukemia, 14.1%; in the test with MALME-3M melanoma it was 24.8%. The growth in the test on MDA-MB-231 breast is 49.1%; in the test on RXF 393 renal it was 6.08% (active); with SF-268 CNS, 49.2%; in the test on SF-295 CNS, 7.3% (active); in the test on SF-539 CNS, -14.4% (active); in the test with UACC-257 melanoma, 74.3%. In addition, the growth with M14 melanoma was 23.4%; with HCT-15 colon, 30.1%.

Turning to `O=C1/C(=C\c2ccc(F)cc2)CN(C(=O)c2ccc([N+](=O)[O-])cc2)C/C1=C\c1ccc(F)cc1`, the growth is 49.3% in the test on NCI-H23 lung; 38.2% in the test with NCI-H226 lung; 76.3% with NCI-H322M lung; 32.9% with HOP-62 NSCLC; 68.4% with NCI-H460 lung; 46.9% with NCI-H522 lung. The growth in the test on A549/ATCC NSCLC was 52.9%; in the test with 786-0 renal, 20.3%; with COLO 205 colon, 38.8%; in the test with DU-145 prostate, 25.5%; with K-562 leukemia it was 1.96% (active); in the test on MALME-3M melanoma, 40.5%. The growth in the test on MDA-MB-231 breast is 0.131% (active); in the test with RXF 393 renal, -2.85% (active); in the test on SF-268 CNS it was 29.2%; in the test on SF-295 CNS, 10.4%; in the test with SF-539 CNS, 58%; with UACC-257 melanoma, 67%. Moreover, the values for the growth in the test with M14 melanoma and in the test with HCT-15 colon were 2.02% (active) and 7.31% (active), respectively.
